Most compounds without a hit are left out; they make up all but 1.3% or so of the library.
eIF4E 4G PPI: eIF4E–eIF4G protein interaction inhibitors, primary screen, biochemical, uHTS, TR-FRET, eIF4GI fragment. Eukaryotic translation initiation factor 4E (Mus musculus) + Eukaryotic translation …. TR-FRET eIF4E-eIF4GI(517-606) binding, 2 h. 220,000 compounds, 0.37% hits. AID 782, 2007. inhibition, % at 21.7 µM;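 also: 0% = full FRET control wells and 100% = background wells lacking eIF4GI fragment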
14-3-3 Bad PPI: inhibitors of 14-3-3 zeta/Bad binding, primary screen, biochemical, TR-FRET, bovine 14-3-3 zeta; 14-3-3 protein zeta/delta (Bos taurus), P63103; TR-FRET 14-3-3zeta/Dy647-pBad peptide displacement, 1 h; inhibition, % at 21.7 µM; 220,000 compounds, 0.71% hits; AID 781, 2007;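 active = inhibition above about 70%, limit read from the data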;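 also: 0% = full 14-3-3 plus peptide FRET controls and 100% = background without 14-3-3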
Target sequence (P63103 whole entry, looked up): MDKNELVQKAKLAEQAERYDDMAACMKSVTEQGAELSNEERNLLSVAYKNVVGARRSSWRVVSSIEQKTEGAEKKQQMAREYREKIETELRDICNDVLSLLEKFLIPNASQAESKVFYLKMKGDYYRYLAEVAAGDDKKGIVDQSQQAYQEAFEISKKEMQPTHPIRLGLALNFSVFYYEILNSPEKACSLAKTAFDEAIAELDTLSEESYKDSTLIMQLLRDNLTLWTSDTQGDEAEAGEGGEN
NCF1 inh: p47phox/p22phox peptide binding inhibitors, primary screen, biochemical, uHTS, NADPH oxidase regulatory subunit; Neutrophil cytosol factor 1 (Homo sapiens), P14598; fluorescence polarization, 2 h; inhibition, % at 24.7 µM; 220,000 compounds, 0.53% hits; AID 1274, 2008;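 also: 0% = p47phox with labelled peptide and 100% = labelled peptide alone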
SUMO HTRF inh: inhibitors of in vitro SUMOylation cascade, primary screen, biochemical, HTRF, uHTS; 290,000 compounds, 0.36% hits; inhibition, % at 35 µM; SUMO-conjugating enzyme UBC9 (Homo sapiens), P63279; HTRF SUMOylation assay, SAE1/SAE2 + UBC9; in the data active = inhibition above about 50%, passing the limit was not always enough
Target sequence (P63279 whole entry, looked up): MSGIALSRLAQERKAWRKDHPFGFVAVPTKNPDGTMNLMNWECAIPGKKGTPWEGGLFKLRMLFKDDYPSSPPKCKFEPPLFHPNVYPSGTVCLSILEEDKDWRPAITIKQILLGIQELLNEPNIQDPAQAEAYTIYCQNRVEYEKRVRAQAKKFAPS
* = called active by the depositor; nt = no result shown; + = active, no number; [ ] = remark or other dose.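 The calls were made as follows, unless noted: active = inhibition above about 30% (limit read from the data); inactive = the rest.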

SMILES | eIF4E 4G PPI | 14-3-3 Bad PPI | NCF1 inh | SUMO HTRF inh
Cc1[nH]n(-c2ccccc2)c(=O)c1C=Nc1ccc(S(=O)(=O)N=C(N)N)cc1 | -1 | -2 | -14 | 12
CC(=O)C1=C(O)C(=O)N(c2cccnc2)C1c1ccc(Cl)cc1 (configuration not stated) | 6 | 83* | -3 | 24
O=C(Nc1nn[nH]n1)c1cccc(Oc2ccccc2)c1 | 1 | 11 | -1 | -6
O=C(C(Cc1ccccc1)n1cccc1)N1CCN(c2ccccc2)CC1 (configuration not stated) | -1 | 0 | -2 | -12
Cc1[nH][nH]c(=O)c1C(c1ccc(-c2ccc(Cl)cc2Cl)o1)c1c(C)[nH][nH]c1=O | 2 | -4 | -32 | 91*
CCOC(=O)C1CCCCN1Cc1cc(Cl)ccc1O (configuration not stated) | nt | nt | 2 | 9
CCOc1cccc2c1OC1(C)CC2NC(=O)N1Cc1ccccc1 (configuration not stated) | -2 | 1 | 60* | 9
COc1cc(OC)cc(-c2ncc3ccccn23)c1 | 12 | 70 | -9 | 15
Cc1ccc(Nc2nc(-c3ccc(S(=O)(=O)N4CCCC4)cc3)cs2)cc1C | -11 | 86* | -25 | 5
NC(=O)C1(NC(=O)[C@@H]2CC3(CC(c4cccc(NC(=O)[C@@H]5CCC(=O)N5)c4)=NO3)CN2C(=O)c2cnccn2)CC1 (some centres not stated) | -6 | 30 | -12 | 30
O=C(CN1CCOCC1)Nc1scc2c1c(=O)oc1ccccc12 | -4 | 7 | 9 | 6
CSc1ccc(/C=C/C(=O)NC(=O)c2ccccc2O)cc1 | -1 | -8 | 4 | 17
Cc1c(C(=O)C(=O)NCc2ccco2)c2ccccc2n1C | -8 | -6 | -2 | 13
CC(=O)OCCNc1cc(SCc2ccco2)c2nonc2c1[N+](=O)[O-] | 3 | 8 | 1 | 93
CCN(CC)c1ccc(NC(=O)Cn2c(C(C)NC(=O)c3ccccc3)nc3ccccc32)cc1 (configuration not stated) | 0 | 60 | 39* | 10
COc1ccc(-c2ccc(/C=C3/C(=N)N4C=CSC4=NC3=O)o2)c([N+](=O)[O-])c1 | 10 | 73*[fluorescence artefact?] | 2 | -1
N#CC(=C=[N-])c1nc2ccccc2nc1-[n+]1cccc(NC(=O)c2ccccc2)c1 | 14 | 18 | 53* | 4
Cc1c2c(=O)n(-c3nc4ccccc4s3)nc-2cc(O)n1Cc1ccccc1 | 32* | -8 | -37 | 57
CCOC(=O)c1ccc(N2Cc3ccccc3C2=NC(=O)c2cccs2)cc1 | -7 | 4 | -10 | -7
COc1ccc(Nc2nc(-c3cccs3)cs2)c(OC)c1 | 6 | 78* | -6 | 8
O=c1c2ccccc2nc(-c2ccc(F)cc2)n1NCc1ccccc1O | -1 | -7 | 2 | 3
O=C(Oc1cccnc1)c1ccco1 | -1 | 81* | -10 | 0
Cc1ccc(OCCN(C)C(=O)c2cc(COc3ccc(F)cc3F)on2)cc1 | nt | nt | nt | 4
Cc1cc(/C=C2/C(=O)NN(c3ccccc3)C2=O)c(C)n1-c1ccc(O)cc1 | -7 | -11 | -11 | -3
CC(=O)NCCOc1nc(N(C)C)nc(N2CCCCC2)n1 | -4 | -10 | -3 | 5
SMILES | eIF4E 4G PPI | 14-3-3 Bad PPI | NCF1 inh | SUMO HTRF inh
COc1cccc(Sc2ccccc2/C=N/NC(N)=O)c1 | 0 | -6 | -31 | 26
CCN(CC(=O)Nc1ccc2c(c1)OCCO2)S(=O)(=O)c1ccccc1 | nt | nt | nt | 17
CCOC(=O)C1=C(C)OC(N)=C(C#N)C1c1cc(C)sc1C (configuration not stated) | 7 | -1 | -12 | -16
O=[N+]([O-])c1ccc(N/N=C/c2cccc(O)c2O)c(S(=O)(=O)N2CCOCC2)c1 | 3 | 0 | 19 | 51*
Cc1ccc(OCCSc2nnc(NC(=O)c3ccco3)s2)cc1 | 2 | -3 | -10 | 14
CCCCCCCCCCCCCCCC[n+]1ccc(C(N)=O)cc1 | 78*[fluorescence artefact?] | 79*[fluorescence artefact?] | 101* | 14
COc1ccc(-n2nc(C(=O)NCC(=O)Nc3ccccn3)c3ccccc3c2=O)cc1Cl | -14 | 72* | 22 | 15
CC(C)(O)C1Cc2cc(/C=C/C(=O)O)c(O)cc2O1 (configuration not stated) | 62* | 32 | 85* | 17
CSCC[C@H](NC(=O)Cc1c(C)c2c(cc(C)c3c(C)c(C)oc32)oc1=O)C(=O)O | nt | nt | nt | 57*
CCc1c(C)c2cc(Cl)c(O)c(CN(C)C)c2oc1=O | 0 | -2 | -4 | 51*
CCC1NC(=S)NC(C)=C1C(=O)c1ccccc1 (configuration not stated) | -2 | -10 | 2 | 0
O=C1/C(=C/c2ccc([N+](=O)[O-])cc2)C=C(c2ccccc2)N1c1ccc(O)cc1 | -33 | -2 | 56* | 11
Cc1coc2c1c(C)cc1oc(=O)c(CC(=O)N[C@@H](C)C(=O)O)c(C)c12 | nt | nt | nt | 14
Cc1ccccc1Cn1c(=O)n(CC2CCC(C(=O)NCCc3ccccc3)CC2)c(=O)c2ccccc21 (configuration not stated) | 2 | 20 | 29 | 6
CC(=O)Oc1ccc2cc(-c3nc4ccccc4n3C)c(=O)oc2c1 | 17 | -7 | -26 | 56*
COc1ccc(C2/C=C\CN(S(=O)(=O)/C=C/c3ccccc3)[C@H](Cc3ccccc3)C(=O)N2Cc2ccc(F)cc2)cc1 (some centres not stated) | -10 | 1 | -53 | 10
O=S(=O)(c1ccc(-c2nnc(SCc3ccccc3)o2)cc1)N1CCCC1 | -11 | 3 | 42* | -16
CC(C)c1ccc(C(=O)NNC(=O)C2CC=CCC2C(=O)O)cc1 (configuration not stated) | -34 | 25 | -3 | 6
Cc1ccc(CNC(=O)CCSCc2ccc(C)cc2)cc1 | nt | nt | nt | 3
COc1cc(NC(=O)c2cc(C)on2)cc(C(=O)Nc2cccc(C(F)(F)F)c2)c1 | -6 | -4 | 43* | -6
COc1ccc(/C=N/NC(=O)CSc2ccccn2)cc1OC | -1 | -3 | -12 | 14
Cc1ccc(CN2CCN(CC3CC4C=CC3C4)CC2)cc1 (configuration not stated) | 11 | 72* | -12 | 1
COc1ccc(CC(=O)n2nc(-c3ccccc3)nc2NCc2ccco2)cc1 | 2 | 78* | -67 | -5
O=C(COC(=O)c1ccccn1)c1ccc(Br)cc1 | 1 | 0 | -2 | -5
COc1cc(NC(=O)Cn2c(-c3cncs3)nc3ccccc32)cc(OC)c1OC | 1 | 8 | -13 | 22
SMILES | eIF4E 4G PPI | 14-3-3 Bad PPI | NCF1 inh | SUMO HTRF inh
CC1(C2CC2)NC(=O)NC1=O (configuration not stated) | 90*[fluorescence artefact?] | 3 | -3 | -4
CC(C)C(O)(C#CCN1CCCCC1)c1ccccc1 (configuration not stated) | -12 | 80* | -5 | -14
COc1ccc(NC(=O)C(CC(C)C)NC(=O)C2CCC(C)CC2)c(OC)c1 (configuration not stated) | 1 | -23 | -4 | 8
Cc1c(C)c2ccc(OCC(=O)N3CC[C@@]4(O)CCCC[C@H]4C3)c(C)c2oc1=O | nt | nt | nt | 2
Clc1ncc(Cn2cccn2)s1 | -5 | -4 | 2 | -8
C/C(=N/NC(=O)CN1CCN(S(=O)(=O)c2ccc(Br)cc2)CC1)c1cccnc1 | 8 | -4 | -8 | -2
COc1cc(CNc2ccc(N3CCCC3)cc2)cc(Cl)c1OC | 17 | 6 | 7 | -9
